In PubChem BioAssay (NCATS):
Values without a mark were called inactive. Inconclusive results are not listed. A call without a number means that no potency is given here. Activity calls are given as the source filed them. Unless noted, calls come from the whole dose curve; as a rule, active = well fitted curve in the direction sought with a large enough effect; inconclusive = small, poorly fitted or top-dose-only effect, or another doubt; inactive = no such curve, though single readings can be large; an effect the other way counts as inactive or inconclusive.

Legend:
[1] = NS1 protein of Zika virus - qHTS assay to identify small molecule inhibitors in human HEK 293 cells (AID 1347053); note: nearly all actives have a fitted effect of over 55% in size
How it was run: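 HEK 293; 20 h pre-culture, 37 C/5% CO2; cpd 1 h pre-infection; ZIKV MR766, MOI = 0.5, 24 h, 37 C; TR-FRET NS1 readout (two anti-NS1 Abs); norm. to no-virus vs infected.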

[2] = target: T1, Tyrosine-protein phosphatase non-receptor type substrate 1 (Homo sapiens) + Leukocyte surface antigen CD47 (Homo sapiens) (UniProt P78324+Q08722); assay: CD47-SIRPalpha protein protein interaction - LANCE assay qHTS validation (AID 1347057; active = well fitted curve in the direction sought with a large enough effect in the signal ratio, with a control signal flat, not every such curve was filed as active; the % refers to the signal ratio)
How it was run: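 First, His-tagged CD47 and Eu-labelled anti-His antibody met the compound for 30 min; next, site-specifically biotinylated SIRPalpha was added for 30 min; finally streptavidin-APC was added before reading the TR-FRET ratio.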

[3] = target: T1, Tyrosine-protein phosphatase non-receptor type substrate 1 (Homo sapiens) + Leukocyte surface antigen CD47 (Homo sapiens); assay: CD47-SIRPalpha protein protein interaction - HTRF assay qHTS validation (AID 1347058; active = well fitted curve in the direction sought with a large enough effect in the signal ratio, not every such curve was filed as active; the % refers to the signal ratio;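 note: recombinant soluble extracellular CD47 with His tag and biotinylated SIRPalpha domains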)
How it was run: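 TR-FRET read (Ch1/Ch2 ratio) of soluble extracellular CD47 and Avi-biotinylated SIRPalpha domains in PBS pH 7.4 with 0.05% IGEPAL; 7-point compound titration. Sequential 30 min room-temperature steps; non-biotinylated SIRPalpha as control inhibitor.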

[4] = target: T1, Tyrosine-protein phosphatase non-receptor type substrate 1 (Homo sapiens) + Leukocyte surface antigen CD47 (Homo sapiens); assay: CD47-SIRPalpha protein protein interaction - Alpha assay qHTS validation (AID 1347059);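 note: bead proximity luminescence from CD47 binding SIRPalpha after compound preincubation with SIRPalpha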
How it was run: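 Biotinylated Avi-tagged SIRPalpha (25 nM) preincubated 30 min with compound, then His-tagged CD47 (12.5 nM) added 30 min; AlphaScreen with Ni-NTA acceptor and streptavidin donor beads. PBS pH 7.4, 0.05% IGEPAL, room temperature; 7-point titrations.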

[5] = target: Parathyroid hormone/parathyroid hormone-related peptide receptor (Homo sapiens) (UniProt Q03431); assay: qHTS for PTHR1 Agonists: Optimization Screen against the NCGC LOPAC library (AID 1347079);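 note: GloSensor cAMP luminescence in HEK-293 GP2 cells expressing human PTHR1 with IBMX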
How it was run: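 Compounds were tested across a qHTS titration. PTHR1-expressing GP2 cells report cAMP rises via GloSensor luminescence after 1 hr compound exposure at 37C with IBMX present.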

[6] = target: N-terminal Xaa-Pro-Lys N-methyltransferase 1 (Homo sapiens) (UniProt Q9BV86); assay: qHTS Assay for Inhibitors of N-terminal methyltransferase 1 (NTMT1): LOPAC validation of the NTMT1 SAHH-coupled ThioGlo3 Assay (AID 1347143);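 note: SAH from peptide methylation measured as thiol fluorescence via SAHH coupling and ThioGlo3; nearly all actives have a fitted effect of over 70% in size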
How it was run: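 Recombinant human NTMT1 (125nM) was pre-incubated 1 min at room temperature with compounds over a concentration range, then a mix of 100uM SAM, 10uM SAHH and 15uM ThioGlo3 (concentrations in added reagent) was added. ThioGlo3 fluorescence (ex 340/em 450nm) after 30 min was normalized to the initial reading.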

[7] = system: Zika virus NS2B-NS3 protease (unlinked); assay: Optimization of GU AMC qHTS for Zika virus inhibitors: Unlinked NS2B-NS3 protease assay (AID 1347151); note: nearly all actives have a fitted effect of over 80% in size; note: potency is the fitted concentration of half-maximal effect
How it was run: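 Percent inhibition is derived from the 15-min change in AMC fluorescence, normalized against no-inhibitor and no-enzyme controls, then fitted to a 4-parameter Hill curve. Aprotinin was the intraplate control.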

[8] = target: Lysine-specific demethylase 5B (Homo sapiens) (UniProt Q9UGL1); assay: Optimization screen for KDM5B Histone Demethylases FDH coupled qHTS against the LOPAC library (AID 1347166); details: KDM5B demethylation, FDH-coupled NADH fluorescence (FDH is formaldehyde dehydrogenase); at 57.5 µM (top of the series)
How it was run: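 KDM5BDeltaAP (200nM final) preincubated 10 min with compound, then 12.5uM H3K4Me3, 25uM a-ketoglutarate, ascorbate, Fe(II), NAD+ and FDH added; 50mM HEPES pH 7.5, 0.01% Tween-20. NADH fluorescence (340/450 nm) change over 30 min, room temperature.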

Sequence of Parathyroid hormone/parathyroid hormone-related peptide receptor (Homo sapiens) (Q03431 whole entry, looked up): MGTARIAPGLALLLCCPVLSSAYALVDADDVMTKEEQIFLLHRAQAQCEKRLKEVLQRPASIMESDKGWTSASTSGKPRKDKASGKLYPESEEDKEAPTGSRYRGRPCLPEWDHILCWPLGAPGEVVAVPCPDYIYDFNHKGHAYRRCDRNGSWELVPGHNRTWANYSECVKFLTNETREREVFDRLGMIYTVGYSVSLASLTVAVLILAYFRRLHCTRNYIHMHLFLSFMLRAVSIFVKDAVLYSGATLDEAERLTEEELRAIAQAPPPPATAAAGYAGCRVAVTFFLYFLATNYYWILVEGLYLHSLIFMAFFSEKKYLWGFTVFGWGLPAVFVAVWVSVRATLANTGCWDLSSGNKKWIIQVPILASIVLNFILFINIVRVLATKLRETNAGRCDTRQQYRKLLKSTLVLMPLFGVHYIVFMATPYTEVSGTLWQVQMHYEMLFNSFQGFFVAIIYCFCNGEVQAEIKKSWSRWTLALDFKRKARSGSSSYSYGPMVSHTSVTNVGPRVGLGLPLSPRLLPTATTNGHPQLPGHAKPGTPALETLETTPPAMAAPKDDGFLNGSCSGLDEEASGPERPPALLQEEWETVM
Sequence of Lysine-specific demethylase 5B (Homo sapiens) (Q9UGL1 whole entry, looked up): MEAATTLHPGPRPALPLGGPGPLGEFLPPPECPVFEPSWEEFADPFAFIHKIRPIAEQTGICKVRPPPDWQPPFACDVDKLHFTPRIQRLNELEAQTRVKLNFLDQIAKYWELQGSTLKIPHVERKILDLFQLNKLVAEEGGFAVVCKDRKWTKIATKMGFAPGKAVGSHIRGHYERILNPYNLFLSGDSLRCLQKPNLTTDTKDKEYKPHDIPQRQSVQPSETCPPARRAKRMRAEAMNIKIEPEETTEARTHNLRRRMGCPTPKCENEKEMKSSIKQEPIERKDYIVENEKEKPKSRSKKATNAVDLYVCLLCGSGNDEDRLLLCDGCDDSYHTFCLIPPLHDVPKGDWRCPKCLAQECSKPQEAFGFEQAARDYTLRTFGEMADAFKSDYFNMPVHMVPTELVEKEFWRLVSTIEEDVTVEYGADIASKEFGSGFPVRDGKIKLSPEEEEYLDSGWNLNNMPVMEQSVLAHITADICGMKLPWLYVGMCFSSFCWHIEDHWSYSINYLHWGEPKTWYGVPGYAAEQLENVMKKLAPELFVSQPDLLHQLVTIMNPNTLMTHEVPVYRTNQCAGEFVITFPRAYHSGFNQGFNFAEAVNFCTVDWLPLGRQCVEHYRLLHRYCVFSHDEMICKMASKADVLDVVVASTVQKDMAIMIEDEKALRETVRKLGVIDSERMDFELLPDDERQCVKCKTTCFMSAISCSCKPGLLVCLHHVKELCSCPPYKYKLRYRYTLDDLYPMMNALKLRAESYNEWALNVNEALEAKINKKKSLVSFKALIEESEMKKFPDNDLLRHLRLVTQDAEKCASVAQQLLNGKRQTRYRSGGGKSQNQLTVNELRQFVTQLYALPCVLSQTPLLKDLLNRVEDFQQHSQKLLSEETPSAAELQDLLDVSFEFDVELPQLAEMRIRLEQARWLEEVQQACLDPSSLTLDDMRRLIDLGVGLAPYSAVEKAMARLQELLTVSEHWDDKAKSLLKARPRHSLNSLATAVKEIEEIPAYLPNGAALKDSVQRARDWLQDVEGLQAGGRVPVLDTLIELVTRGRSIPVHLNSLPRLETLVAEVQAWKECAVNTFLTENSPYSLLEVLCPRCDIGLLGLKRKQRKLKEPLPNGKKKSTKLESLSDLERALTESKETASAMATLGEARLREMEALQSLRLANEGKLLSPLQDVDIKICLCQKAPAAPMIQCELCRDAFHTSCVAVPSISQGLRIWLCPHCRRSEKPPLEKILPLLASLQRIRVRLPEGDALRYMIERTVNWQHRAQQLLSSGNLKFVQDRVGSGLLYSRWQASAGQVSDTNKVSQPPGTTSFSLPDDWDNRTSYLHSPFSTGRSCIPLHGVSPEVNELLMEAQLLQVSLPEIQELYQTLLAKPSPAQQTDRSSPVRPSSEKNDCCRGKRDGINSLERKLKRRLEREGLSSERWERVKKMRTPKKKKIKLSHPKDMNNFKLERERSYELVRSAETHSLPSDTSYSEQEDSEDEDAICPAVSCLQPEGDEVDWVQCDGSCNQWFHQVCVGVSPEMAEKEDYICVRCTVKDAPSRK
Sequence of N-terminal Xaa-Pro-Lys N-methyltransferase 1 (Homo sapiens) (Q9BV86 whole entry, looked up): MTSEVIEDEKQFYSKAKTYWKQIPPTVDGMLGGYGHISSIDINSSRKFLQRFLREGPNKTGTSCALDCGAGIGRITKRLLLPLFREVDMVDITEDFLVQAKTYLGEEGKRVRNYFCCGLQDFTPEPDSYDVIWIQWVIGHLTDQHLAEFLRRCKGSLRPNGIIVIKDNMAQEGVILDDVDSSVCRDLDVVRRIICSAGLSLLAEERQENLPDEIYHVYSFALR
T1 sequence (P78324 whole entry, looked up): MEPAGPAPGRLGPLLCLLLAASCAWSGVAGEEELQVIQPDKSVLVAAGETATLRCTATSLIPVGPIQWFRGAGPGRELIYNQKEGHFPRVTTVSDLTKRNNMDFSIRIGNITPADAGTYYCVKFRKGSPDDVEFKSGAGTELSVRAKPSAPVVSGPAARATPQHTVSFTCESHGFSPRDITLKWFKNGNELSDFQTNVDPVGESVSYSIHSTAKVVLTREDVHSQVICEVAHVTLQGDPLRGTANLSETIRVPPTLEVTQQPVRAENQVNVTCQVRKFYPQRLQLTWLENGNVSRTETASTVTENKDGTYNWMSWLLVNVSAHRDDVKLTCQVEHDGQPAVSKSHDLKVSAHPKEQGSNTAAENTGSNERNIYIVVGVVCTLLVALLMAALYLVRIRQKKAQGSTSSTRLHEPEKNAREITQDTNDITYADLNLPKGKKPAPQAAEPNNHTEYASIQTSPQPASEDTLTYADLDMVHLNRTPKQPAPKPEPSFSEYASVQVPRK
T1 sequence (Q08722 whole entry, looked up): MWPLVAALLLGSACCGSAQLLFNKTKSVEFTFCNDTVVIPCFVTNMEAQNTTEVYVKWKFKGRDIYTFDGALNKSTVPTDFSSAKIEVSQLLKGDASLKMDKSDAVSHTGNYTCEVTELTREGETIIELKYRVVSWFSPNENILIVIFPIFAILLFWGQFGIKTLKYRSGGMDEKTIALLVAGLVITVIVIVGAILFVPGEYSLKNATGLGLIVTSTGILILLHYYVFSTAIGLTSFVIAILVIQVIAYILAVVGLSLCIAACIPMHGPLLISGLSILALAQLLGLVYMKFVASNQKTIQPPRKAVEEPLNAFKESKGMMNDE

SMILES | Potency [1] | Potency [2] | outcome [3] | Potency [4] | Potency [5] | Potency [6] | Potency [7] | activity, negative = inhibition [8] [%]
C=CCNc1ncnc2ccc(Br)cc12 | inactive | inactive | inactive | inactive | inactive | inactive | inactive | -0.201
O[Si](CCCN1CCCCC1)(c1ccc(F)cc1)C1CCCCC1 (stereo unspecified) | inactive | inactive | inactive | inactive | inactive | inactive | inactive | -4.4
CCOC(=O)C12CC1/C(=N/O)c1ccccc1O2 (stereo unspecified) | inactive | inactive | inactive | inactive | inactive | inactive | inactive | -9.53
CC(N)=NCCCC[C@@H](N)C(=O)O | inactive | inactive | inactive | inactive | inactive | inactive | inactive | -21.9
Nc1nc2c(nc(Br)n2C2OC3COP(=O)(O)O[C@@H]3C2O)c(=O)[nH]1 (stereo partly specified) | inactive | inactive | inactive | inactive | inactive | inactive | inactive | -2.81
CCCCCCCCCC(=O)NC(CN1CCOCC1)[C@H](O)c1ccccc1 (stereo partly specified) | inactive | inactive | inactive | inactive | inactive | inactive | inactive | -9.31
N=C(N)SCCN | inactive | inactive | inactive | inactive | inactive | inactive | inactive | -12
NC1(C(=O)O)CCCCC1 | inactive | inactive | inactive | inactive | inactive | inactive | inactive | -8.23
CO/N=C(\C(=O)N[C@@H]1C(=O)N2C(C(=O)O)=C(CSc3nc(=O)c(O)nn3C)CSC12)c1csc(N)n1 (stereo partly specified) | inactive | inactive | inactive | inactive | inactive | inactive | inactive | -14.3
CC1C(=O)N(C)C(=O)c2nc[nH]c21 (stereo unspecified) | inactive | inactive | inactive | inactive | inactive | inactive | inactive | -5.54
Cn1ccnc1 | inactive | inactive | inactive | inactive | inactive | inactive | inactive | -0.951
CN(C)CCC(c1ccc(Br)cc1)c1ccccn1 (stereo unspecified) | inactive | inactive | inactive | inactive | inactive | inactive | inactive | -1.47
CC(C)C[C@H](NC(=O)[C@H](O)[C@H](N)Cc1ccccc1)C(=O)O | inactive | inactive | inactive | inactive | inactive | inactive | inactive | -4.3
CCCCCCCCCC[Si](C)(C)CCC(=O)NC(Cc1ccc(C)cc1)c1ccccc1 (stereo unspecified) | inactive | inactive | inactive | inactive | inactive | inactive | inactive | -3.59
COC(=O)C(N)Cc1ccc(Cl)cc1 (stereo unspecified) | inactive | inactive | inactive | inactive | inactive | inactive | inactive | -3.16
COC1(C2=NCCN2)COc2ccccc2O1 (stereo unspecified) | inactive | inactive | inactive | inactive | inactive | inactive | inactive | -3.68
COc1cc([C@@H]2c3cc4c(cc3[C@H](O)C3COC(=O)[C@@H]32)OCO4)cc(OC)c1OC (stereo partly specified) | inactive | inactive | inactive | inactive | inactive | inactive | inactive | -3
CN1CC(O)C(O)C(O)C1CO (stereo unspecified) | inactive | inactive | inactive | inactive | inactive | inactive | inactive | -6.96
NC(N)=[N+]1CCc2ccccc2C1 | inactive | inactive | inactive | inactive | inactive | inactive | inactive | 2.33
O=C(O)CCC(=O)N1CCCC1C(=O)O (stereo unspecified) | inactive | inactive | inactive | inactive | inactive | inactive | inactive | -3.62
CCCCCCCCCCCCCCSCC(=O)O | inactive | inactive | inactive | inactive | inactive | inactive | 11.9 µM (active) | -24.4
NC1CCN(O)C1=O (stereo unspecified) | inactive | inactive | inactive | inactive | inactive | inactive | inactive | -8.73
